Measurements taken from ChEMBL document CHEMBL3988442, “University of Dundee, Small-Polar-MMV Screening Library” (2021).
For some assays here: Potency and affinity values are given separately.

Columns and labels:
Parameters in all cases: scale not given: direction of the effect not stated beside the values
[1] = target: Protein translocase subunit SecA (Escherichia coli (strain K12)) (UniProt P10408); assay: Assay to Identify E. coli SecA ATPase Inhibitors; format: functional; conditions: 30 µM
[2] = target: T1, Ubiquitin-activating enzyme e1, putative (Leishmania donovani (strain BPK282A1)) (UniProt E9BSI1); assay: Leishmania donovani Ubiquitin Activating Enzyme (LdE1); format: functional; conditions: 30 µM
T1 sequence (whole entry): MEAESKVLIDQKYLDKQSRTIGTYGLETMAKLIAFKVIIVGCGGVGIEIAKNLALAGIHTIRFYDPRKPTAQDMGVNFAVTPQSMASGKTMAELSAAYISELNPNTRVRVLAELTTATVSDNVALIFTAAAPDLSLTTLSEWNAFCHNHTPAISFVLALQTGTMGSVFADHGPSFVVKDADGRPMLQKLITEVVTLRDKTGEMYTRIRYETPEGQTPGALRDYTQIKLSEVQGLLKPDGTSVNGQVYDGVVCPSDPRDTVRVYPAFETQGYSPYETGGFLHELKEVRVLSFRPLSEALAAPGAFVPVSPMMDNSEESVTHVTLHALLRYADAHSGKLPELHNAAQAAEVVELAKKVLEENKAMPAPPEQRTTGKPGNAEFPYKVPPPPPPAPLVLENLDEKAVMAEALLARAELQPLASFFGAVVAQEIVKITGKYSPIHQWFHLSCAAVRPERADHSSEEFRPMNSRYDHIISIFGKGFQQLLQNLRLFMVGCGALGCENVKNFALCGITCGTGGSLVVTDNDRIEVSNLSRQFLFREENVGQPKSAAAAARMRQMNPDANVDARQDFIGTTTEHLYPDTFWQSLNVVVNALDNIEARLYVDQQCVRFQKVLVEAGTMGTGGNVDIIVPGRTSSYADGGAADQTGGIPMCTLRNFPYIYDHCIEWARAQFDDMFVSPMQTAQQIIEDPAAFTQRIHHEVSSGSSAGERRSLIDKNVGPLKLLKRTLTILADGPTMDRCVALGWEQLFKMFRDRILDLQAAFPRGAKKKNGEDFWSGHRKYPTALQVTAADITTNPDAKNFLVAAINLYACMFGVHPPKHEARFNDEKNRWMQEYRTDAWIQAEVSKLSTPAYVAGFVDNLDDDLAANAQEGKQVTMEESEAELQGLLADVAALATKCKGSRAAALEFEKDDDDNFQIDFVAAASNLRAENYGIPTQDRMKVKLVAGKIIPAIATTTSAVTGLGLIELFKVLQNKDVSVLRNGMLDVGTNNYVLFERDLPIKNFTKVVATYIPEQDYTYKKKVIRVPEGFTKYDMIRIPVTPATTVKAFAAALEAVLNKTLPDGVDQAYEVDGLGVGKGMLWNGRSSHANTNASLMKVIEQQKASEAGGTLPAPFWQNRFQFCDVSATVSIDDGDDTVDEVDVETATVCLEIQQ

[3] = target: AMP-activated protein kinase, AMPK (Homo sapiens) (UniProt P54646+O43741+P54619+Q9UGJ0+Q9Y478+Q13131+Q9UGI9); assay: AMP-dependent Kinase enzyme assay. An in vitro enzyme assay that detects ADP turnover that is directly proportional to AMPK activity. This uses naive AMPK that is activated during the assay with MK-8722; format: functional; conditions: 30 µM
[4] = target: Sialic acid-binding Ig-like lectin 9 (Homo sapiens) (UniProt Q9Y336); assay: Hs-Siglec9 ALPHAscreen SOP 20170721; conditions: 10 µM
Trypanosoma cruzi = assay: Trypanosoma cruzi phosphomannomutase and mannose-1-phosphate guanylyltransferase assay; format: functional; conditions: 10 µM
[5] = target: T2, Arginase-2, mitochondrial (Homo sapiens) (UniProt P78540); assay: in vitro enzyme assay to detect the production of urea directly proportional to the activity of Arginase II; format: functional; conditions: 33.3 µM; further: in the data most compounds retested in dose-response had high values
T2 sequence (whole entry): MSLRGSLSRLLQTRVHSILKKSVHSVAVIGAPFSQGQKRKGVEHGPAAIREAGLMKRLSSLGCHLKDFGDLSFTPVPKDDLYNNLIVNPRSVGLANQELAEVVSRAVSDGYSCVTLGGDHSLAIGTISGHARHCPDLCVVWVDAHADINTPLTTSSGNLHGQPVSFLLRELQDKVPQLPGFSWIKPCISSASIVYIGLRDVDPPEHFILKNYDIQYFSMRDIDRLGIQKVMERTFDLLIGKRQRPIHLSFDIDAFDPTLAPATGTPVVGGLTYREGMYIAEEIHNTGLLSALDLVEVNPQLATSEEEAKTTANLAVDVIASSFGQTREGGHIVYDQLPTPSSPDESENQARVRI

[6] = target: T3, Proteasome subunit beta (Trypanosoma cruzi) (UniProt O96673); assay: Trypanosoma cruzi proteasome chymotrypsin-like activity (TcProtChymo) assay.; further: in the data most compounds retested in dose-response had high values; format: functional; conditions: 9.37 µM
T3 sequence (whole entry): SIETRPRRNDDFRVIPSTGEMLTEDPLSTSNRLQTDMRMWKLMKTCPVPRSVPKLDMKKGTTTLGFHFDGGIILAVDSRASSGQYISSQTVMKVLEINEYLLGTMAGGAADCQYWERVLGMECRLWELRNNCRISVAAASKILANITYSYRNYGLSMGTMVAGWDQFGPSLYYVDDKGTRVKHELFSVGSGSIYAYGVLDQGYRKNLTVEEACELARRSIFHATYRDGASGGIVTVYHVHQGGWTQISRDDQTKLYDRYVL

Homo sapiens = organism: Homo sapiens; assay: To identify inhibition of the IFN signalling (Jak-Stat) pathway via expression of an eGFP reporter gene under the control of an IFN-stimulated response element (ISRE) containing MxA promoter.; format: functional; conditions: 30 µM
[7] = target: T4, Tyrosyl-tRNA synthetase, putative (Trypanosoma cruzi (strain CL Brener)) (UniProt Q4DSP6); assay: Trypanosoma cruzi tyrosyl tRNA synthetase (TcYRS) _High Tyrosine SOP; format: functional; conditions: 30 µM; further: in the data most compounds retested in dose-response had high values
T4 sequence (whole entry): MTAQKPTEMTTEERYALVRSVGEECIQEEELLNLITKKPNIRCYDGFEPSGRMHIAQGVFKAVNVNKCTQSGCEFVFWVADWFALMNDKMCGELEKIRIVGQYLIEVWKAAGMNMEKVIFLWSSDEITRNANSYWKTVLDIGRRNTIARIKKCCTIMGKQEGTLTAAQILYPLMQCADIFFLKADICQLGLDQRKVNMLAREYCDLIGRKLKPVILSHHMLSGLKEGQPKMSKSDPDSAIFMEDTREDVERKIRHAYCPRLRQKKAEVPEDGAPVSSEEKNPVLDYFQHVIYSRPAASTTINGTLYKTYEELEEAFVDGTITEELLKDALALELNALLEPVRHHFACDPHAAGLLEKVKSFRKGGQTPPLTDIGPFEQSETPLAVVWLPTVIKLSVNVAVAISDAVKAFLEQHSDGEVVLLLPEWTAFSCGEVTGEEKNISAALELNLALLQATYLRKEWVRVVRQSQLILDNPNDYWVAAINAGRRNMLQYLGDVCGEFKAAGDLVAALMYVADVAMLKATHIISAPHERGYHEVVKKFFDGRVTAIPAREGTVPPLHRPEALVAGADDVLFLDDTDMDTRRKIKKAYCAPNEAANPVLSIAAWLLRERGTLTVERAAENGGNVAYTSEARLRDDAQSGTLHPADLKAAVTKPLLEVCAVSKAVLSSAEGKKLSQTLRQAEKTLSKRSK

[8] = target: T4, Tyrosyl-tRNA synthetase, putative (Trypanosoma cruzi (strain CL Brener)); assay: Trypanosoma cruzi tyrosyl tRNA synthetase (TcYRS) SOP; format: functional; conditions: 30 µM
[9] = target: Chromo domain-containing protein 1 (Saccharomyces cerevisiae (strain ATCC 204508 / S288c) (Baker's yeast)) (UniProt P32657); assay: ScCHD-1 Enzyme Inhibition Assay; format: functional; conditions: 30 µM; further: in the data most compounds retested in dose-response had high values
Sequence of Chromo domain-containing protein 1 (Saccharomyces cerevisiae (strain ATCC 204508 / S288c) (Baker's yeast)) (P32657 whole entry, the tested form may be a part): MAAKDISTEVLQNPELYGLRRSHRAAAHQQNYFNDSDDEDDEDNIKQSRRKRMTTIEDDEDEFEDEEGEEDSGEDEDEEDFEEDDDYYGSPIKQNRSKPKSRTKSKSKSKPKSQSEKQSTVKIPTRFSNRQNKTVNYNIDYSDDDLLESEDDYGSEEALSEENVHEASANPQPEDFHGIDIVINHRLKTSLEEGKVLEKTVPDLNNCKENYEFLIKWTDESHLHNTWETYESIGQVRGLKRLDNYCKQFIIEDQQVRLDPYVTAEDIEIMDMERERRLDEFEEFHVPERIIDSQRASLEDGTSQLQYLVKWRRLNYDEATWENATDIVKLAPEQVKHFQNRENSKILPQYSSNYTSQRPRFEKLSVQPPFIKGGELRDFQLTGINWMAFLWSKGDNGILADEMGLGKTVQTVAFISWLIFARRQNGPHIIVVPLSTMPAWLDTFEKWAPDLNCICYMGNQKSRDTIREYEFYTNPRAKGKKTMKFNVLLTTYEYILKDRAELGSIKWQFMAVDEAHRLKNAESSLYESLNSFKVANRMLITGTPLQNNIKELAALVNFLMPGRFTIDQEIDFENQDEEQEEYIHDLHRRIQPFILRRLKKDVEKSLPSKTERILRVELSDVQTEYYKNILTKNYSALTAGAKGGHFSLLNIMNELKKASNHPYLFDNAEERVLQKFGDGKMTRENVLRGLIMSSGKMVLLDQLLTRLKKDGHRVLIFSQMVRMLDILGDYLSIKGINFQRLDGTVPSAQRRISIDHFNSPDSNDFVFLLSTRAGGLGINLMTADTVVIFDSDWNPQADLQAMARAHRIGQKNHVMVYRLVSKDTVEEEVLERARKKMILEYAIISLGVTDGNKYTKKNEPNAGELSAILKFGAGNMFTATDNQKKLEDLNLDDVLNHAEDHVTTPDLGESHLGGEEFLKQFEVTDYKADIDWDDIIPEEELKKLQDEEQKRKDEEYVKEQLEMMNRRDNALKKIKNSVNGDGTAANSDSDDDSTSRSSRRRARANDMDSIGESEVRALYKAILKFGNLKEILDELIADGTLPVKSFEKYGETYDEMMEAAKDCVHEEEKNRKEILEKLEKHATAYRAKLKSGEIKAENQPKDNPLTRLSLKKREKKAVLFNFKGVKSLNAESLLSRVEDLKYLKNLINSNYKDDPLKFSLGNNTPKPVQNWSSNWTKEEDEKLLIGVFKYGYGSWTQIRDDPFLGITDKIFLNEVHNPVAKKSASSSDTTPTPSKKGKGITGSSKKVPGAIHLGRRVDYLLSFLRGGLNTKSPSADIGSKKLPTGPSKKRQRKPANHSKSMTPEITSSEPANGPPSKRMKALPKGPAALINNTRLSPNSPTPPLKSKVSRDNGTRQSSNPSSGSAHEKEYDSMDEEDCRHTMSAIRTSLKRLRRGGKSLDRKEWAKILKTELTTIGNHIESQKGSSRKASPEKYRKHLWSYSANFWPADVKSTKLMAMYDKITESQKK

Sequence of Protein translocase subunit SecA (Escherichia coli (strain K12)) (P10408 whole entry): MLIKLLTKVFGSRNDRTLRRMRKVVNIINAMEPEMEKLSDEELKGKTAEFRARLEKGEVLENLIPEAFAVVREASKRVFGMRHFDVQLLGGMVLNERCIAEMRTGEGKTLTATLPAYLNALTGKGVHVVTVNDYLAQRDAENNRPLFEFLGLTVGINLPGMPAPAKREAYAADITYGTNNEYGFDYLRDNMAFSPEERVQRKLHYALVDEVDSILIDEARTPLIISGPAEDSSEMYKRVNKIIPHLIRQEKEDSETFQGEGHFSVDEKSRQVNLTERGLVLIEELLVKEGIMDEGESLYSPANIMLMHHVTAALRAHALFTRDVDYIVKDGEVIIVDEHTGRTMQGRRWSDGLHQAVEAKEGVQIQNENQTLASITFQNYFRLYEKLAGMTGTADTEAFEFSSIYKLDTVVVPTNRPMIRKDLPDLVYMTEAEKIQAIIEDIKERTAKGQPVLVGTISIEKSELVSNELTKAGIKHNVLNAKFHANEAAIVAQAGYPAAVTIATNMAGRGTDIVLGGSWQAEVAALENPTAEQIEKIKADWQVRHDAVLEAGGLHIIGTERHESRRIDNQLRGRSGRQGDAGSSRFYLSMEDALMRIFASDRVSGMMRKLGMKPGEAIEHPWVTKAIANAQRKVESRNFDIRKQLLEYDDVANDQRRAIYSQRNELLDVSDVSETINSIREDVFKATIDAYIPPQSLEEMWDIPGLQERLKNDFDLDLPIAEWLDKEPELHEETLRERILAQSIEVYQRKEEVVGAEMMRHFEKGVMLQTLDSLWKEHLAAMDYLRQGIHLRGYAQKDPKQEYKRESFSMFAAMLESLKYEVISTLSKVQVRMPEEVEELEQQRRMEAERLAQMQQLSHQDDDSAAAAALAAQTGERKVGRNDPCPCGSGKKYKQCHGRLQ
Sequence of Sialic acid-binding Ig-like lectin 9 (Homo sapiens) (Q9Y336 whole entry): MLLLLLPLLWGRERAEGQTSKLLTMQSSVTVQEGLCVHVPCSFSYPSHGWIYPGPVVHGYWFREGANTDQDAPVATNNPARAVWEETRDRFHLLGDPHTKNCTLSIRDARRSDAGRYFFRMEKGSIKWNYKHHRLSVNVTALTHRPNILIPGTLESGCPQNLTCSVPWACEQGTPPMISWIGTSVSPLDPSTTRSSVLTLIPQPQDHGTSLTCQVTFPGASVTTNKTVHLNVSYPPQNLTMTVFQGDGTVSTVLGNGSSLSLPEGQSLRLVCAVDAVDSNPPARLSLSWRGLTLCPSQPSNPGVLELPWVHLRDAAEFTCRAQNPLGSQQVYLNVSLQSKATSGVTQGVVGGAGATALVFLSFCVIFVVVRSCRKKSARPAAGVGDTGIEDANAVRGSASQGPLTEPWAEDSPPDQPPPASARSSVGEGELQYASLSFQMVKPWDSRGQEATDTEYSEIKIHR

Compound	Percent Effect [1] [%]	Percent Effect [2] [%]	Percent Effect [3] [%]	Percent Effect [4] [%]	Percent Effect (Trypanosoma cruzi) [%]	Percent Effect [5] [%]	Percent Effect [6] [%]	Percent Effect (Homo sapiens) [%]	Percent Effect [7] [%]	Percent Effect [8] [%]	Percent Effect [9] [%]
CCN(CC)C(=O)Cn1ccc2cc(NC(=O)C3CCCO3)ccc21 (configuration not stated)	-3.96	26.3	-13.9	1.14	6.39	-1.53	16.5	2.47	6.37	17.1	-14.2
CCCOCCN1CCC2(CC1)CC(c1ccccc1)C(=O)N2C (configuration not stated)	6.56	5.33	-0.289	-1.03	-9.45	-4.69	18.8	48.6	-2.73	1.24	-5.61
Cc1nn(C)c(C)c1CNC1CCOc2ccccc21 (configuration not stated)	-2.99	5.41	-3.93	-3.92	-4.01	-1.74	13.7	20	0	8.64	-2.87
Cc1noc(C)c1C(=O)NCC(C)N(C)C (configuration not stated)	1.71	16.2	-3.02	-9.99	-7.71	-1.29	21.5	11.2	3.96	13.4	-3.89
O=C(CCCOCc1ccccc1)N1CCCC1c1ccccn1 (configuration not stated)	-2.89	0	-0.0464	-0.638	2.55	7.99	5	-30.4	0.493	3.8	-2.69
CC(=O)c1cccc(OCCCC(=O)N(C)Cc2ccccn2)c1	0.239	0	-2.92	15.9	4.25	2.86	10.5	-7.21	-0.529	4.88	-9.86
Cc1ccc(C(=O)N2CCC(Oc3ccc(F)cc3F)CC2)c(=O)[nH]1	-4.74	5.26	3.18	-2.22	-7.52	1.53	8.69	43.4	0.49	4.88	-4.43
N#Cc1ccc(C(=O)NCCCNc2ccc(C(F)(F)F)cn2)cc1	-0.682	13.2	3.77	-0.309	-7.52	-0.766	9.02	35.5	7.35	17.1	-10.9
CCc1nccn1C1CCCN(C(=O)c2ccc(C(=O)NC)nc2)C1 (configuration not stated)	1.89	-2.6	1.32	2.31	-2.81	4.63	1.86	18.1	1.94	0	-4.59
Cc1ccc(N2CCCC(NCc3nc(C)c(C)o3)C2)nn1 (configuration not stated)	-2.18	-1.27	-3.24	1.76	9.54	-1.07	-2.4	2.43	3.12	15.2	-25.4
COCCCN(CCOC)C(=O)Nc1ccccc1Br	0.00988	-5.26	4.89	-4.8	-1.46	-10.7	2.01	-13.7	3.19	2.6	0.558
COc1c(CNC2CCOc3ccccc32)c(C(C)C)nn1C (configuration not stated)	-0.153	-48.6	-2.39	7.95	1.58	0.924	3.95	0.812	7.92	18.3	-6.55
Cc1ccc(CNCc2ccc(-n3nc(C)cc3C)nc2)cc1	-1.16	13.2	0.483	7.65	1.5	0.383	11.4	6.18	9.31	19.5	-9.49
COCCNS(=O)(=O)c1cccc2c1CN(C(=O)c1ccccc1)CC2	-6.17	-4.17	4.56	0.0622	-1.65	-2.21	4.39	34.9	-4.21	-10.3	4.48
CCOc1cccc2c1OCC(C(=O)NS(=O)(=O)c1ccc(C)s1)=C2	-4.93	-8.11	-7.07	7.91	-1.98	4.01	9.01	5.57	-9.36	-18.5	-1.03
CC(NCc1ccc(Cl)o1)c1nnc2n1CCCC2 (configuration not stated)	-1.28	13.5	2.81	2.02	0.195	11.2	15	24.2	6.93	18.3	1.09
CSc1ccsc1C(=O)N1CCN(CC(C)(C)O)CC1	-4.54	8.86	0.454	1.08	1.13	-4.95	4.29	3.01	4.17	-25.3	-14.7
Cn1cc(C(=O)NC[C@@H]2OC[C@H]3CN(Cc4ccco4)CC[C@H]32)cn1	1.17	8.22	-8.23	6.71	5.75	-2.79	8.3	17	3.12	11.1	-3.21
Cc1cnn(CC2CCCN2c2nn3cc(C)nc3s2)c1 (configuration not stated)	-7.38	11.4	-3.44	2.81	-0.103	-1.07	7.03	8.17	-2.08	15.2	-26
Cn1cc(CN2CCn3c(CNC(=O)c4cccn4C)cnc3C2)cn1	1.54	10.7	-1.53	26.8	-0.193	-52.1	14	0.903	7.29	22.5	-7.88
Cc1cc(C)cc(NC(=O)CN2CCCC(n3cncn3)C2)c1 (configuration not stated)	-3.62	8.11	1.86	6.56	8.08	-1.66	1.44	3.59	2.97	15.8	-2.91
COc1ncccc1C(=O)N1CCCC(c2cc(C)[nH]n2)C1 (configuration not stated)	-4.92	0	-0.772	-1.9	-0.66	-0.802	1.8	10.4	1.48	-6.17	1.58
